# Source: PubChem BioAssay (Tox21)
# Several values for one entry are separate records, joined by “and”; a condition that tells them apart may be missing. Equal entries are not always repeated. Results filed as inconclusive are left out. The source holds several records for some structures; these can differ, active in one and inactive in another. Activity calls are given as the source filed them. Calls follow the shape of the dose curve; as a rule, active = well fitted cell-killing curve with a large enough effect in the repeat runs; inconclusive = weak or mixed curves, or effect the other way; inactive = flat fitted curve, though single readings scatter. Starred links: 1 amine or outer side, 2 acyl side, 3 side chain; linkers in the order of their positions; H or OH if unused. Positions of bridges follow the written chain, without caps; N, C: chain ends. Non-standard residues stand in square brackets, D forms with d. Residues, ends and D or L forms follow the SMILES beside them. Chains are numbered I, II in the order given. Actinocin(9to1) = Cc1c2oc3c(C)ccc(C(=O)[*:1])c3nc-2c(C(=O)[*:2])c(N)c1=O; NMeV = CN[C@H](C(=O)O)C(C)C; Sar = CNCC(=O)O
# Test: qHTS RealTime-Glo MT Cell Viability Assay in HEK293 cells - 16 hour (AID 1224872); also: nearly all actives have a fitted effect of over 50% in size; as to activity change, negative = cytotoxicity: top concentration of the series differs between compounds
# Conditions: RealTime-Glo luminescence; series mostly up to 76.8 µM; activity change, negative = cytotoxicity: at the top concentration
# Source text: National Center for Advancing Translational Sciences [NCATS]
# NIH Chemical Genomics Center [NCGC]
# U.S. Environmental Protection Agency [EPA]
# National Institutes of Environmental Health Sciences [NIEHS]
# National Toxicology Program [NTP]
# U.S. Food and Drug Administration [FDA]
# Measure of cell viability is critical in the cell-base assay. Analysis of cell viability is necessary for the characterization of cell responses to cytotoxic drugs and environmental stress. A RealTime-Glo MT Cell Viability Assay to monitor cell viability in real time of continues cell culture during 40 hours of compound treatment was used to screen Tox21 10K library compounds in Hek293 cells. The RealTime-Glo MT Cell Viability Assay is a nonlytic, homogeneous, bioluminescent method to measure cell viability in real time using a simple, plate-based method. The assay involves adding NanoLuc luciferase and a cell-permeant prosubstrate to cells in culture. Viable cells reduce the proprietary prosubstrate to generate a substrate for NanoLuc luciferase. This substrate diffuses from cells into the surrounding culture medium, where it is rapidly used by the NanoLuc Enzyme to produce a luminescent signal. The signal correlates with the number of viable cells, making the assay well suited for cytotoxicity studies.
# Tox21 Assay Protocol Summary:
# The mixture of Hek293 cell suspension and reagents were dispensed at 600cells/6 ul/well in 1536-well tissue culture treated black solid bottom plates using a Multidrop dispenser. After the assay plates were incubated at a 37 C/5% CO2 incubator for 5 hours, 23 nL of compounds dissolved in DMSO, positive and negative controls was transferred to the assay plate by a pintool work station. The plates were incubated at 37 C for 40 hours. The luminescence intensity were measured at 0h, 8h, 16h, 24h, 32h and 40h time points using ViewLux plate reader during compound treatment.
# % is scaled to controls: 0 for no effect and ±100 for the full control effect; potency is read from the fitted curve at half-maximal effect.
SMILES,"activity change, negative = cytotoxicity",Potency
CC(C)(O)CCC(C)(C)O,-0.545% (inactive),–
CC[C@H]1CN2CCc3cc(OC)c(OC)cc3[C@@H]2C[C@@H]1C[C@H]1NCCc2cc(OC)c(OC)cc21,–,24.6 nM (active) and 75.6 nM (active)
CCCCCCCCCCCCc1ccccc1O,–,43.1 µM (active) and 43.6 µM (active)
CCOC(=O)C(C)C(C)=O (stereo not given),1.75% (inactive),–
CCn1cc(C(=O)O)c(=O)c2cc(F)c(N3CCNC(C)C3)c(F)c21 (stereo not given),18.7% [at 35.3 µM] (inactive),–
O=C1NCC2(CCN(CCc3ccccc3)CC2)O1,5.77% [at 35.3 µM] (inactive),–
CN1C(=O)c2ccc([N+](=O)[O-])cc2C1=O,-0.691% (inactive),–
CCC(CO)(CO)COCC(CC)(CO)CO,3.6% (inactive),–
Oc1c(Cl)cc(Cl)cc1Sc1cc(Cl)cc(Cl)c1O,-23.2% [at 35.3 µM] (inactive),–
COC(=O)[C@H]1[C@H]2C[C@@H]3c4[nH]c5cc(OC)ccc5c4CCN3C[C@H]2C[C@@H](OC(=O)c2cc(OC)c(OC)c(OC)c2)[C@@H]1OC,–,4.89 µM (active) and 5.65 µM (active) and 4.77 µM (active)
[Cl][In]([Cl])[Cl],27.4% (inactive),–
CC(=O)OCC1=C(C(=O)O)N2C(=O)[C@@H](NC(=O)Cc3cccs3)[C@H]2SC1,0.424% [at 35.3 µM] (inactive),–
OCCN1CCNCC1,–,15.8 µM (active)
CCCCOCCOC(=O)c1ccccc1C(=O)OCCOCCCC,-24% (inactive),–
CC(=O)N[C@@H](CS)C(=O)O,–,inactive
CC(C)CCOCc1ccccc1,-3.9% (inactive),–
"Cc1c2oc3c(C)ccc(C(=O)N[C@@H]4C(=O)N[C@H](C(C)C)C(=O)N5CCC[C@H]5C(=O)N(C)CC(=O)N(C)[C@@H](C(C)C)C(=O)O[C@@H]4C)c3nc-2c(C(=O)N[C@@H]2C(=O)N[C@H](C(C)C)C(=O)N3CCC[C@H]3C(=O)N(C)CC(=O)N(C)[C@@H](C(C)C)C(=O)O[C@@H]2C)c(N)c1=O (I: T[dV]P[Sar][NMeV] / II: T[dV]P[Sar][NMeV]; ester I:1-I:C, II:1-II:C; linker I:N-II:N via Actinocin(9to1))",–,33.7 nM (active) and 120 nM (active)
CCCN[C@H]1CCc2nc(N)sc2C1,–,inactive
Cc1cc(Cc2cc(C)cc(C(C)(C)C)c2O)c(O)c(C(C)(C)C)c1,–,15.6 µM (active) and 17.4 µM (active)
Cc1cc(C2(c3cc(C)c(O)cc3C)OS(=O)(=O)c3ccccc32)c(C)cc1O,–,inactive

SMILES,"activity change, negative = cytotoxicity",Potency
CCCCN(CCO)CCCC,2.28% (inactive),–
O=C(Cl)c1cccc(C(=O)Cl)c1,–,inactive
CC(=O)CC(C)=O,-15.3% (inactive),–
CC(=O)OCCOCCOCCOC(C)=O,–,inactive
CC1=CC(=O)c2ccccc2C1=O,–,13.8 µM (active) and 23.9 µM (active)
CCCCCCCCCCCCCC[P+](CCCC)(CCCC)CCCC,–,5.46 µM (active) and 549 nM (active)
CC[C@]1(O)C[C@@H]2CN(CCc3c([nH]c4ccccc34)[C@@](C(=O)OC)(c3cc4c(cc3OC)N(C)[C@H]3[C@@](O)(C(=O)OC)[C@H](OC(C)=O)[C@]5(CC)C=CCN6CC[C@]43[C@@H]65)C2)C1,-32% [at 35.3 µM] (inactive),–
c1ccc2c(c1)-c1cccc3c1c-2cc1ccccc13,–,inactive
Cc1cccc(O)c1C,–,inactive
O=Cc1ccc(Cl)cc1,0.139% (inactive),–
CCC[C@H](N[C@@H](C)C(=O)N1[C@H](C(=O)O)C[C@@H]2CCCC[C@@H]21)C(=O)OCC,–,inactive
N[C@@H]1CONC1=O,2.75% [at 35.3 µM] (inactive),–
CC1COC(=O)O1 (stereo not given),–,inactive
Cc1ccc(-c2cc(C(F)(F)F)nn2-c2ccc(S(N)(=O)=O)cc2)cc1,–,38.7 µM (active) and 27.5 µM (active) and inactive
O=C(Oc1ccccc1)c1ccccc1O,–,inactive
CC(N)=O,11.5% [at 200 µM] (inactive),–
c1ccc2c(c1)CCCC2C1=NCCN1 (stereo not given),7.01% [at 35.3 µM] (inactive),–
Nc1ccc(O)cc1,–,40.4 µM (active) and inactive
Nc1nc(=S)c2[nH]cnc2[nH]1,-23.7% [at 35.3 µM] (inactive),–
NC(Cc1ccc(Cl)cc1)C(=O)O (stereo not given),9.16% [at 0.29 µM] (inactive),–
